This is part of a sample that, as a whole, favours compounds with a hit. Of some 83,000 tested, about 20% had one in any assay.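 The test compound was applied at a single concentration to cells in 96-well plates for 48 hours, and percent growth was recorded.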 Unmarked numbers belong to inactive results. The source made the active and inactive calls. How the source made its calls: active means growth percent below 10; inactive means the rest.

Among the test systems are SR leukemia; RPMI-8226 leukemia; OVCAR-8 ovarian; OVCAR-5 ovarian; OVCAR-4 ovarian; SK-OV-3 ovarian; IGROV1 ovarian; OVCAR-3 ovarian; HS 578T breast; NCI/ADR-RES ovarian; T-47D breast; BT-549 breast; MDA-MB-435 melanoma; SW-620 colon; MCF7 breast; HCT-116 colon; HCC-2998 colon; KM12 colon.
Common to all, as to test: NCI-60 one-dose screen, 48 h (100 = growth as untreated, 0 = no growth, -100 = all killed)
Details in all cases: 10 µM

In the case of `CCOC(=O)CNC(=O)Nc1ccc(Oc2ccc(NC(=O)NCC(=O)OCC)cc2)cc1`, the growth with SR leukemia is 94.2%; in the assay with RPMI-8226 leukemia, 99.9%; in the assay on OVCAR-8 ovarian it was 98.4%; with OVCAR-5 ovarian it was 112%; with OVCAR-4 ovarian, 106%; with SK-OV-3 ovarian it was 104%. The growth in the assay with IGROV1 ovarian is 102%; in the assay with OVCAR-3 ovarian it was 107%; in the assay with HS 578T breast it was 101%; with NCI/ADR-RES ovarian, 101%; in the assay with T-47D breast, 106%; in the assay on BT-549 breast, 111%. Further, the growth with MDA-MB-435 melanoma is 95.4%; in the assay with SW-620 colon, 98%; in the assay with MCF7 breast, 76.4%; in the assay with HCT-116 colon, 98.1%; in the assay with HCC-2998 colon it was 93.3%; with KM12 colon, 105%.

Consider `COc1cc(CSc2nc3ccc(Cl)cc3c(=O)n2Cc2ccccc2)cc(OC)c1OC`, for which the growth is 23.1% in the assay with SR leukemia; 68.7% in the assay with RPMI-8226 leukemia; 53% with OVCAR-8 ovarian; 46.7% with OVCAR-5 ovarian; 52% in the assay with OVCAR-4 ovarian; 24.4% in the assay on SK-OV-3 ovarian. Also, the growth is 35.3% with IGROV1 ovarian; -0.909% (active) in the assay on OVCAR-3 ovarian; 30.5% with HS 578T breast; 14% in the assay with NCI/ADR-RES ovarian; 33.9% in the assay on T-47D breast; 21.7% in the assay on BT-549 breast. The growth in the assay on MDA-MB-435 melanoma was 1.84% (active); with SW-620 colon, 28.7%; in the assay with MCF7 breast, 14.3%; in the assay on HCT-116 colon, 20.8%; with HCC-2998 colon it was 50.1%; in the assay on KM12 colon it was 23.7%.

Consider `CCOC(=O)Nc1ccc2c(c1)C(=O)N(CCOC)c1ccccc1O2`, for which the growth was 17.5% in the assay on SR leukemia; 22.2% with RPMI-8226 leukemia; 52.8% in the assay with OVCAR-8 ovarian; 87.9% with OVCAR-5 ovarian; 62.1% in the assay on OVCAR-4 ovarian; 37.3% in the assay on SK-OV-3 ovarian. For the same compound, the growth was 57.8% in the assay with IGROV1 ovarian; 8.46% (active) in the assay with OVCAR-3 ovarian; 44.4% in the assay with HS 578T breast; 24.1% in the assay on NCI/ADR-RES ovarian; 30.5% with T-47D breast; 52.8% in the assay on BT-549 breast. The growth with MDA-MB-435 melanoma was -14.2% (active); in the assay with SW-620 colon, 32%; in the assay with MCF7 breast it was 14.4%; in the assay with HCT-116 colon, 24.4%; with HCC-2998 colon, 55.3%; in the assay with KM12 colon it was 23%.

For the compound `COc1cccc2c1O/C(=C\c1ccc([N+](=O)[O-])s1)C2=O`, the growth is 8.26% (active) with SR leukemia; 25.7% in the assay on RPMI-8226 leukemia; 24.7% in the assay with OVCAR-8 ovarian; 101% with OVCAR-5 ovarian; 74.2% in the assay with OVCAR-4 ovarian; 96.6% with SK-OV-3 ovarian. Moreover, the growth was 25.9% with IGROV1 ovarian; -16.7% (active) in the assay with OVCAR-3 ovarian; 40.8% in the assay with HS 578T breast; 87.5% with NCI/ADR-RES ovarian; 39.6% in the assay on T-47D breast; -14.3% (active) with BT-549 breast. The growth with MDA-MB-435 melanoma was 48.4%; with SW-620 colon it was -28.6% (active); with MCF7 breast, 42.8%; in the assay on HCT-116 colon, -14% (active); in the assay on HCC-2998 colon, 89.7%; in the assay on KM12 colon, 18.3%.

Regarding `Cc1ccc(-n2c(-c3cc4c([nH]c5ccccc54)c(-c4cccc(O)c4)n3)n[nH]c2=S)cc1`, the growth with SR leukemia is -21.8% (active); with RPMI-8226 leukemia, -14.1% (active); with OVCAR-8 ovarian, 0.787% (active); in the assay with OVCAR-5 ovarian, 50.1%; in the assay with OVCAR-4 ovarian it was 26.4%; with SK-OV-3 ovarian it was -14.5% (active). Also, the growth in the assay with IGROV1 ovarian is -3.48% (active); in the assay on OVCAR-3 ovarian, -36.1% (active); in the assay with HS 578T breast, 23.4%; with NCI/ADR-RES ovarian it was 61.7%; in the assay on T-47D breast, 20.4%; with BT-549 breast, -35.7% (active). Further, the growth in the assay with MDA-MB-435 melanoma was 1.24% (active); with SW-620 colon it was 10.5%; with MCF7 breast it was 2.88% (active); in the assay on HCT-116 colon, 3.29% (active); in the assay on HCC-2998 colon, -52.5% (active); in the assay on KM12 colon, 5% (active).

In the case of `O=C(Nc1ccc(OS(=O)(=O)Cc2ccccc2)cc1)C12CC3CC(CC(C3)C1)C2`, the growth was 30.3% in the assay with SR leukemia; 35% in the assay on RPMI-8226 leukemia; 91.4% in the assay on OVCAR-8 ovarian; 104% with OVCAR-5 ovarian; 78.7% in the assay on OVCAR-4 ovarian; 87.3% with SK-OV-3 ovarian. The growth was 97.8% with IGROV1 ovarian; 80.2% with OVCAR-3 ovarian; 98.7% with HS 578T breast; 84.4% in the assay on NCI/ADR-RES ovarian; 51.3% in the assay with T-47D breast; 71.2% in the assay with BT-549 breast. Further, the growth in the assay on MDA-MB-435 melanoma was 97.9%; with SW-620 colon, 25.3%; with MCF7 breast, 80.7%; in the assay with HCT-116 colon it was 63.9%; in the assay on HCC-2998 colon, 49.1%; in the assay on KM12 colon, 42.4%.

With `C=CCNC(=S)NN`, the growth is 54.6% in the assay with SR leukemia; 74.2% in the assay on RPMI-8226 leukemia; 71.2% in the assay with OVCAR-8 ovarian; 69.7% in the assay on OVCAR-5 ovarian; 96.8% in the assay with OVCAR-4 ovarian; 98.4% with SK-OV-3 ovarian. The growth with IGROV1 ovarian was 45.3%; in the assay on OVCAR-3 ovarian, 96.5%; in the assay on HS 578T breast it was 89.5%; in the assay on NCI/ADR-RES ovarian it was 82.7%; in the assay on T-47D breast, 50.5%; in the assay with BT-549 breast, 99.2%. In addition, the growth in the assay with MDA-MB-435 melanoma was 95.4%; in the assay with SW-620 colon, 85.5%; with MCF7 breast it was 8.89% (active); in the assay on HCT-116 colon, 6.82% (active); with HCC-2998 colon, 107%; in the assay with KM12 colon, 98.6%.

For `COc1cc(/C=C/C(=O)c2cc(-c3ccccc3)ccc2O)cc(OC)c1OC`, the growth in the assay with SR leukemia is 43.4%; in the assay on RPMI-8226 leukemia it was 12.3%; in the assay with OVCAR-8 ovarian it was 60.8%; in the assay with OVCAR-5 ovarian it was 93.1%; with OVCAR-4 ovarian, 68%; in the assay on SK-OV-3 ovarian it was 71.3%. The growth in the assay with IGROV1 ovarian is 83%; in the assay on OVCAR-3 ovarian it was 77.2%; in the assay on HS 578T breast, 82.3%; with NCI/ADR-RES ovarian, 69.4%; with T-47D breast, 43.4%; in the assay on BT-549 breast it was 88.8%. Also, the growth is 55.4% with MDA-MB-435 melanoma; 81.9% in the assay with SW-620 colon; 47% with MCF7 breast; 61.3% in the assay with HCT-116 colon; 97% in the assay with HCC-2998 colon; 78.6% in the assay with KM12 colon.

Values taken from PubChem BioAssay (NCI).
